{"source": "PubChem BioAssay (Tox21)", "key": {"[1]": {"experiment": "cAMP Responsive Elements (CRE) small molecule antagonists, cell-based qHTS assay: qHTS cell viability counter screen (AID 2060913); note: nearly all actives have a fitted effect of over 40% in size", "summary_of_the_method": "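Steps: cells plated and held 18 hrs at 37 C/5% CO2; compounds and NKH477 (0.25 uM final) added; 3 hrs incubation; reporter substrate read; CellTiter-Glo added to measure cytotoxicity by luminescence.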"}, "[2]": {"experiment": "cAMP Responsive Elements (CRE) small molecule agonists, cell-based qHTS assay: qHTS cell viability counter screen (AID 2060914); note: nearly all actives have a fitted effect of over 50% in size", "summary_of_the_method": "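Cells are seeded and incubated 18 h, treated with compounds in DMSO for 3 h, read for the bla reporter, then given CellTiter-Glo; luminescence is measured after 30 min at room temperature.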"}}, "note": "Inconclusive results are not listed. Entries that show only a call come without a potency. Calls of active or inactive are those of the source. Calls come from the whole dose curve; as a rule, active = well fitted cell-killing curve with a large enough effect in the repeat runs; inconclusive = weak or mixed curves, or effect the other way; inactive = flat fitted curve, though single readings scatter."}
{"smiles": "Cc1cccc(S(=O)(=O)O)c1C", "values": [{"measurement": "Potency", "setting": "[1]", "value": "inactive"}, {"measurement": "Potency", "setting": "[2]", "value": "inactive"}]}
{"smiles": "COc1ccccc1N=Nc1c(S(=O)(=O)O)cc2cc(S(=O)(=O)O)cc(NC(C)=O)c2c1O", "values": [{"measurement": "Potency", "setting": "[1]", "value": "inactive"}, {"measurement": "Potency", "setting": "[2]", "value": "inactive"}]}
{"smiles": "C1COCO1", "values": [{"measurement": "Potency", "setting": "[1]", "value": "inactive"}, {"measurement": "Potency", "setting": "[2]", "value": "inactive"}]}
{"smiles": "CCC(C)C1CCCCC1=O", "note": "(stereo not given)", "values": [{"measurement": "Potency", "setting": "[1]", "value": "inactive"}, {"measurement": "Potency", "setting": "[2]", "value": "inactive"}]}
{"smiles": "NC(=O)NO", "values": [{"measurement": "Potency", "setting": "[1]", "value": "inactive"}, {"measurement": "Potency", "setting": "[2]", "value": "inactive"}]}
{"smiles": "Cc1cccc(C)c1C", "values": [{"measurement": "Potency", "setting": "[1]", "value": "inactive"}, {"measurement": "Potency", "setting": "[2]", "value": "inactive"}]}
{"smiles": "O=C(O)C(c1ccc(Cl)cc1)c1ccc(Cl)cc1", "values": [{"measurement": "Potency", "setting": "[1]", "value": "inactive"}, {"measurement": "Potency", "setting": "[2]", "value": "inactive"}]}
{"smiles": "CCCCOCCCC", "values": [{"measurement": "Potency", "setting": "[1]", "value": "inactive"}, {"measurement": "Potency", "setting": "[2]", "value": "inactive"}]}
{"smiles": "Nc1ccc(C(=O)NCC(=O)O)cc1", "values": [{"measurement": "Potency", "setting": "[1]", "value": "inactive"}, {"measurement": "Potency", "setting": "[2]", "value": "inactive"}]}
{"smiles": "CC(COC(C)(C)C)OCCCO", "note": "(stereo not given)", "values": [{"measurement": "Potency", "setting": "[1]", "value": "inactive"}, {"measurement": "Potency", "setting": "[2]", "value": "inactive"}]}
{"smiles": "Nc1cc(Cl)c(N)c(Cl)c1", "values": [{"measurement": "Potency", "setting": "[1]", "value": "inactive"}, {"measurement": "Potency", "setting": "[2]", "value": "inactive"}]}
{"smiles": "c1ccc2[nH]c(-c3cscn3)nc2c1", "values": [{"measurement": "Potency", "setting": "[1]", "value": "inactive"}, {"measurement": "Potency", "setting": "[2]", "value": "inactive"}]}
{"smiles": "COc1ccccc1OCC(O)CO", "note": "(stereo not given)", "values": [{"measurement": "Potency", "setting": "[1]", "value": "inactive"}, {"measurement": "Potency", "setting": "[2]", "value": "inactive"}]}
{"smiles": "COC(=O)c1ccccc1", "values": [{"measurement": "Potency", "setting": "[1]", "value": "inactive"}, {"measurement": "Potency", "setting": "[2]", "value": "inactive"}]}
{"smiles": "N=C(N)c1ccc(OCCCOc2ccc(C(=N)N)cc2)cc1", "values": [{"measurement": "Potency", "setting": "[1]", "value": "inactive"}, {"measurement": "Potency", "setting": "[2]", "value": "inactive"}]}
